From PubChem BioAssay AID1159580 (chemical genetic matrix, 2015)
Among all 5,500 compounds or so, about 2,000 (36%) were called active. Not shown: some 18% with an inconclusive outcome. Rule as the data show it: active = normalized growth mostly below about 0.91 (no sharp cut-off); inconclusive = no clear call, values can overlap the other calls; inactive = mostly above about 0.92. Some of the results follow.

Test: chemical genetic growth profiling, strain panel (AID 1159580);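 also: tested at 20 µM; growth read once vehicle control cultures reached saturation at 30 °C; 1 = growth at the plate median or of vehicle wells; lower values mean less growth of the strain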
Details: S. cerevisiae deletion strains, growth OD

Measured: normalized growth

O=C(/C=C(\O)c1ccccc1)c1ccccc1O
active: locus YAL021C, strain ccr4, active compounds read low 0.843 | locus YAL026C, strain drs2, active compounds read low 0.775 | locus YAL030W, strain snc1, active compounds read low 0.827 | locus YBL061C, strain skt5, active compounds read low 0.776 | locus YBR009C, strain hhf1, active compounds read low 0.667 | locus YBR023C, strain chs3, active compounds read low 0.778 | locus YBR171W, strain sec66, active compounds read low 0.807 | locus YBR229C, strain ROT2, active compounds read low 0.778 | locus YBR231C, strain swc5, active compounds read low 0.65 | locus YBR279W, strain paf1, active compounds read low 0.865 | locus YCL011C, strain gbp2, active compounds read low 0.681 | locus YCL016C, strain dcc1, active compounds read low 0.836 | locus YCL029C, strain bik1, active compounds read low 0.593 | locus YCL061C, strain MRC1, active compounds read low 0.812 | locus YCL069W, strain vba3, active compounds read low 0.843 | locus YCR088W, strain abp1, active compounds read low 0.877 | locus YDL035C, strain GPR1, active compounds read low 0.791 | locus YDL040C, strain nat1, active compounds read low 0.918 | locus YDL074C, strain BRE1, active compounds read low 0.28 | locus YDL101C, strain DUN1, active compounds read low 0.595 | locus YDL134C, strain PPH21, active compounds read low 0.827 | locus YDL185W, strain tfp1, active compounds read low 0.817 | locus YDL192W, strain arf1, active compounds read low 0.776 | locus YDR001C, strain nth1, active compounds read low 0.903 | locus YDR069C, strain doa4, active compounds read low 0.701 | locus YDR101C, strain arx1, active compounds read low 0.665 | locus YDR137W, strain rgp1, active compounds read low 0.402 | locus YDR159W, strain sac3, active compounds read low 0.682 | locus YDR162C, strain NBP2, active compounds read low 0.794 | locus YDR297W, strain sur2, active compounds read low 0.856 | locus YDR318W, strain mcm21, active compounds read low 0.844 | locus YDR334W, strain swr1, active compounds read low 0.687 | locus YDR335W, strain msn5, active compounds read low 0.857 | locus YDR388W, active compounds read low 0.736 | locus YDR392W, strain spt3, active compounds read low 0.71 | locus YDR502C, strain sam2, active compounds read low 0.845 | locus YEL003W, strain gim4, active compounds read low 0.709 | locus YEL037C, strain rad23, active compounds read low 0.868 | locus YEL061C, strain CIN8 (second series), active compounds read low 0.903 | locus YEL061C, strain CIN8, active compounds read low 0.826 | locus YER015W, strain faa2, active compounds read low 0.685 | locus YER016W, strain bim1, active compounds read low 0.88 | locus YER110C, active compounds read low 0.787 | locus YER111C, strain swi4, active compounds read low 0.871 | locus YER155C, strain BEM2 (second series), active compounds read low 0.755 | locus YER155C, strain BEM2, active compounds read low 0.413 | locus YER167W, strain BCK2, active compounds read low 0.554 | locus YFR010W, strain ubp6, active compounds read low 0.766 | locus YGL086W, strain mad1, active compounds read low 0.794 | locus YGL167C, strain pmr1, active compounds read low 0.895 | locus YGL173C, strain kem1, active compounds read low 0.779 | locus YGL227W, strain vid30, active compounds read low 0.906 | locus YGL240W, strain doc1, active compounds read low 0.758 | locus YGL248W, strain PDE1, active compounds read low 0.491 | locus YGL253W, strain hxk2, active compounds read low 0.543 | locus YGR135W, strain pre9, active compounds read low 0.836 | locus YHR027C, strain rpn1, active compounds read low 0.637 | locus YHR030C, strain SLT2, active compounds read low 0.854 | locus YHR079C, strain IRE1 (second series), active compounds read low 0.554 | locus YHR129C, strain ARP1, active compounds read low 0.527 | locus YHR142W, strain chs7, active compounds read low 0.648 | locus YHR200W, strain rpn10, active compounds read low 0.863 | locus YIL066C, strain RNR3, active compounds read low 0.696 | locus YIL073C, strain SPO22, active compounds read low 0.301 | locus YIR030C, strain dcg1, active compounds read low 0.592 | locus YJL092W, strain hpr5, active compounds read low 0.87 | locus YJL095W, strain BCK1 (second series), active compounds read low 0.741 | locus YJL095W, strain BCK1, active compounds read low 0.254 | locus YJL129C, strain trk1, active compounds read low 0.741 | locus YJL134W, strain LCB3, active compounds read low 0.908 | locus YJL154C, strain vps35, active compounds read low 0.918 | locus YJL164C, strain tpk1, active compounds read low 0.695 | locus YJL166W, strain qcr8, active compounds read low 0.546
inactive: locus YBR021W, strain FUR4, active compounds read low 0.939 | locus YDL005C, strain med2, active compounds read low 0.941 | locus YDR195W, strain ref2 1.06 | locus YGL078C, strain dbp3, active compounds read low 0.986 | locus YGR078C, strain PAC10, active compounds read low 0.914 | locus YGR252W, strain gcn5, active compounds read low 0.872 | locus YHR013C, strain ard1, active compounds read low 0.865 | locus YHR094C, strain hxt1, active compounds read low 0.935 | locus YIL125W, strain kgd1, active compounds read low 0.98 | locus YJL115W, strain asf1, active compounds read low 0.94 | locus YJL168C, strain set2, active compounds read low 0.958
